This is a sample that favours compounds with a hit; in the whole collection about 6.7% have one here.
GDH-TPI counter – GDH-TPI coupled enzyme inhibition counter-screen | GDH-TPI coupled enzyme counterscreen, NADH absorbance | inhibition, % at 4.8 µM | actives 1.2% (n = 360,000); in the data active = inhibition above about 30%;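 also: 0% = DMSO wells and 100% = wells lacking the enzyme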
Autofluor counter – counter-screen for toxin protease inhibitors: compound fluorescence; actives 3.1% (n = 360,000); AID 624483; compound autofluorescence counterscreen, microsphere flow cytometry; hits give high values; fluorescence intensity (test concentration not listed); in the data active = fluorescence intensity above about 16000; inconclusive = no clear call, values can overlap the other calls
Mtb FBA inh – Mtb fructose-bisphosphate aldolase inhibition. P9WQA3. purified M. tuberculosis FBA, fluorescence read-out. inhibition, % at 1 µM. actives 2.3% (n = 360,000). AID 588726; in the data active = inhibition above about 27%;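 also: 0% = vehicle and 100% = reference inhibitor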
Target sequence (P9WQA3 whole entry, looked up): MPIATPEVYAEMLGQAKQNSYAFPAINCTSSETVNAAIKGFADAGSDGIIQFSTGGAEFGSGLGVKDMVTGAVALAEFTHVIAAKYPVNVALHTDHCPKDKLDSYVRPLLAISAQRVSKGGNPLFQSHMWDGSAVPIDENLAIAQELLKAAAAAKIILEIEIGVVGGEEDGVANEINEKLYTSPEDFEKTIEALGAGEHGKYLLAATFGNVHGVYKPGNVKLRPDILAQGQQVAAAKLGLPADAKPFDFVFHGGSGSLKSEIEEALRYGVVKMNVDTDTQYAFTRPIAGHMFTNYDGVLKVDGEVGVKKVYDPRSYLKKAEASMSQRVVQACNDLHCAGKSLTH
BoNT-F LC inh – blocks Botulinum neurotoxin F light chain protease. inhibition, % at 10 µM. actives 0.22% (n = 360,000). Multiplex microsphere protease cleavage assay, flow cytometry; in the data active = inhibition above about 35%, passing the limit was not always enough; inconclusive = no clear call, values can overlap the other calls; also: plate controls were buffer without enzyme for full effect and enzyme alone for no effect
Anthrax LF prot – anthrax lethal factor protease inhibition. P15917. inhibition, % at 10 µM. actives 0.12% (n = 360,000). multiplex microsphere protease cleavage assay, LF. AID 588501; also: plate controls were buffer without enzyme for full effect and enzyme alone for no effect
BoNT A protease – inhibitors of Botulinum neurotoxin A light chain protease | AID 588499 | actives 0.17% (n = 360,000) | inhibition, % at 10 µM | multiplex microsphere protease substrate cleavage, flow cytometry; also: plate controls were buffer without enzyme for full effect and enzyme alone for no effect
An asterisk follows results filed as active; ? = inconclusive; · = no result shown; + = active, no number. Rule as the data show it, unless noted: active = inhibition above about 30%; inconclusive = no clear call, values can overlap the other calls; inactive = below that.

SMILES	GDH-TPI counter	Autofluor counter	Mtb FBA inh	BoNT-F LC inh	Anthrax LF prot	BoNT A protease
COC(=O)c1ccc(NC2=CC(=O)CC(C)(C)C2)cc1	44*	4087	4	?	-5	0
COc1ccc(C(C)=O)cc1CC(=O)NCCCn1ccnc1	3	5753	0	0	-1	0
CC1(C)Cc2c(C#N)c(NCCN3CCOCC3)nc(-c3ccco3)c2CO1	-4	21315*	13	1	-6	2
CCCc1c(O)c2ccccc2n(-c2ccccc2)c1=O	14	3524	45*	0	-7	0
CN(C)C=NC(=O)/C(C#N)=C1\CCc2ccccc2N1	56*	3519	1	-8	3	0
COCCCNC(=S)NCCNc1nc2c(C)c(C)ccc2cc1C#N	-5	4217	20	0	-1	3
O=C(c1cccnc1)N1CCCc2ccccc21	3	20718*	1	-2	-2	0
COC[C@@H]1CCCN1c1ccc2c(c1)O[C@H](COCc1ccccc1)CN([C@@H](C)c1ccccc1)S2(=O)=O	·	4157	·	-4	-13	0
O=C(Nc1ccc(Cl)cc1)Nc1nnc(CSCc2ccccc2)s1	11	2154	-1	-2	-2	0
CCOC(=O)c1oc2cccc(O)c2c1CN(Cc1ccccc1)C(C)=O	-5	20279*	-3	0	1	?
NNC(=O)C1=NOC(CNc2ncc(C(F)(F)F)cc2Cl)C1 (stereo not drawn)	-9	3371	6	-3	-4	0
CN(C)C(=O)N1CCCC(C(=O)NCCc2ccccc2)C1 (stereo not drawn)	0	24323*	5	-7	-4	-6
COc1ccc(C2CC(=O)C3=C(C2)Nc2ccccc2NC3c2coc3ccccc3c2=O)cc1OC (stereo not drawn)	40*	2380	2	-6	0	0
CS(=O)(=O)NCCCNc1ccc(Cl)cc1[N+](=O)[O-]	12	22714*	-12	1	1	1
CCC(c1nnnn1Cc1ccccc1)N1CCC2(CC1)C(=O)NCN2c1ccccc1 (stereo not drawn)	·	5570	-1	2	-2	0
CCSc1nc(O)c(CC)c(=O)n1C(C)CC (stereo not drawn)	16	22314*	1	3	0	0
CC(=O)NCCn1c(SCC(=O)c2ccc(Cl)cc2)nc2ccccc2c1=O	-5	21199*	-2	-6	0	?
Cc1ccc(-c2nc3ccc(C(=O)O)cc3nc2-c2ccc(C)cc2)cc1	21	10274	10	-2	4	-1
COc1cccc(S(=O)(=O)NCc2ccc(C(=O)Nc3cccc(Cl)c3)cc2)c1	3	4637	-3	0	-5	0
CCCCn1c(=N)c(S(=O)(=O)c2ccc(Br)cc2)cc2c(=O)n3cccc(C)c3nc21	10	5054	1	10	10	10
CC(CC(=O)O)CC(=O)N1CCN(S(=O)(=O)c2cccs2)CC1 (stereo not drawn)	3	5664	3	7	6	1
O=C(CSc1nc2ncccc2[nH]1)Nc1c(F)cc(F)cc1Br	-3	5327	-1	-1	-2	0
Cc1ccc(Oc2ccccc2/C=C2\SC(=O)N(C)C2=O)cc1	14	21464*	0	4	1	3
O=C(Nn1c(O)c(C=C2N=c3ccccc3=N2)sc1=S)c1ccc(Cl)cc1	11	13151	-9	58*	70*	?
CCOC(=O)/C(C#N)=C/c1cn(CCOc2ccccc2)c2ccccc12	1	2318	2	-3	3	0
SMILES	GDH-TPI counter	Autofluor counter	Mtb FBA inh	BoNT-F LC inh	Anthrax LF prot	BoNT A protease
CCC(C)OC(=O)C1C(c2ccccc2)C(C(=O)O)C1c1ccccc1 (stereo not drawn)	1	10259	0	-2	-8	-1
CC(=O)OCC1OC(c2ccccc2)C(OC(C)=O)C(OC(C)=O)C1OC(C)=O (stereo not drawn)	-4	10880	0	-7	-2	0
Cc1ccc(C)c(S(=O)(=O)Nc2ccc(C(=O)N3CCC3)cc2)c1	0	5432	4	4	-3	-1
CCn1c(=S)sc2c(=O)n(-c3ccccc3)c(SCC(=O)NCc3ccco3)nc21	38*	7706	0	7	-2	0
Cc1oc2cc3oc(=O)c4c(c3cc2c1C)CCC4	0	5466	1	-3	-7	0
Cc1cccc(-n2c(C)cc(C=C3C(=O)c4ccccc4C3=O)c2C)c1	13	6839	-5	-7	8	7
CC(=O)c1cccc(NC(=O)c2ccc([N+](=O)[O-])o2)c1	46*	4065	0	?	-6	1
O=C(N/N=C\C=C\c1ccc2c(c1)OCO2)c1cccnc1	54*	2071	1	4	-1	0
CCOc1ccc(OCC)c(S(=O)(=O)N2CCCCC2C)c1 (stereo not drawn)	-2	16721*	3	-2	0	0
CC1(C)NC(=O)N(CC(O)COc2ccccc2-c2ccccc2)C1=O (stereo not drawn)	-3	4106	4	-10	-2	0
CN1CCN(Cc2c(O)ccc3cc(-c4ccccn4)c(=O)oc23)CC1	11	3391	+	4	3	0
c1csc(-c2nnc(-c3ccc(N4CCOCC4)cc3)o2)c1	26	20353*	18	2	-2	1
COc1ccc(/C=N/NC(=O)c2ccc[nH]2)cc1	32*	4060	-2	?	-8	0
Nc1nc(Nc2ccc(Cl)cc2)nc(NCc2ccco2)c1[N+](=O)[O-]	16	4020	-7	?	0	-1
O=C(Nc1ccccc1)/C(=C\c1cccs1)NC(=O)c1ccccc1	23	7079	-1	-17	-7	-2
CN(C)c1nc(N)nc(-c2nc3ccccc3s2)n1	11	11388	-1	3	4	0
Cn1c(=O)c(N)c2c3c(c(Br)ccc31)C(=O)c1ccccc1-2	14	3760	-6	-1	19	38*
COc1ccc(Cn2c(=O)[nH]c3cc(C(=O)NCCCOC(C)C)ccc3c2=O)cc1	10	?	-1	1	-4	-1
O=C(Cn1cccc1)Nc1ccc(OC(F)(F)F)cc1	0	21063*	2	4	1	4
Cc1ccc(C(=O)O)cc1S(=O)(=O)N1CCOCC1	9	16552*	1	-3	-1	-2
COc1ccc(NC(=O)/C(C#N)=C\c2ccc(OCc3ccc(C(=O)O)cc3)c(OC)c2)cc1	18	2233	-1	0	0	0

Assay outcomes as filed in PubChem BioAssay.
